# Laboratory results from PubChem BioAssay AID463173 (ICCB-Longwood Screening Facility, Harvard Medical School, 2010).
# About 1,700 (3.3%) of roughly 52,000 compounds were called active. This is one part of a sample in which actives are shown more often than they occur. No stated cut-off is given here; in the data, active means survival mostly below about 52% (no sharp cut-off); inactive means mostly above about 56%.
# Tested on: Wild type
# Assay: S. aureus survival, RN4220 and DeltatarO strains – OD600, teichoic acid synthesis inhibitors, primary screen (AID 463173)
# Conditions: S. aureus RN4220 wild type/DeltatarO growth, OD600, 18 h, hits give low values, screened at 18.75 µg/mL (by protocol)
row,SMILES,survival
1,COC(=O)c1sccc1S(=O)(=O)N1CCN(c2cccc(C)c2C)CC1,67% (inactive)
2,CCN(C(=O)CCS(=O)(=O)c1ccc2c(c1)oc(=O)n2C)c1ccc(OC)cc1,70% (inactive)
3,Cc1ccc(NC(=O)NCCOCCn2c(=O)oc3ccccc32)c(C)c1,88% (inactive)
4,COc1ccccc1OCCSc1nc(-c2ccc(C(C)(C)C)cc2)nc2cc(=O)[nH]n12,22% (inactive)
5,CC(C)c1nnc(NC(=O)c2nc(SCc3ccc(F)cc3)ncc2Cl)s1,58% (inactive)
6,COc1ccc(CCN2C(=O)c3[nH]nc(-c4ccccc4O)c3C2c2ccc(OC)cc2)cc1 (stereo not given),58% (inactive)
7,Cc1cccc(-n2c(=O)c3c4c(sc3n3cnnc23)CCCC4)c1,72% (inactive)
8,Cc1ccc2cccc(NC(=O)C(C)Oc3ccc(C)c(C)c3)c2n1 (stereo not given),83% (inactive)
9,COc1cccc(-c2csc(-c3c(N)c(C(=O)c4ccccc4)n4ccccc34)n2)c1,72% (inactive)
10,CC1C(=O)Nc2ccc(S(=O)(=O)Nc3ccccc3Br)cc2NC1=O (stereo not given),89% (inactive)
11,CCCCN(c1ccccc1)c1ncnc2c1cnn2-c1cccc(C)c1,68% (inactive)
12,COc1ccc(NC(=O)Cn2c(=O)n(CCC(=O)NCCc3ccc(OC)c(OC)c3)c(=O)c3ccccc32)cc1Cl,92% (inactive)
13,COc1ccc(C(CC(=O)Nc2cc(Cl)c(OC)cc2OC)N2Cc3ccccc3C2=O)cc1 (stereo not given),-3% (active)
14,COc1ccc(CCC(=O)NC2CC(=O)N(c3ccccc3)C2)cc1 (stereo not given),131% (inactive)
15,COc1ccc(N2CC(NC(=O)/C=C\c3ccccc3)CC2=O)cc1 (stereo not given),101% (inactive)
16,CCOc1ccc(CCNC(c2nnc(-c3ccccc3)o2)c2ccccc2Cl)cc1OCC (stereo not given),4% (active)
17,Cc1cn(C)c(CC(=O)NCc2ccc(Cl)cc2)c1C(=O)O,66% (inactive)
18,COc1cc2nc(Nc3cccc(F)c3)nc(N)c2cc1OC,89% (inactive)
19,Cc1ccc(NC(=O)c2cc(S(=O)(=O)N3CCC4(CC3)OCCO4)ccc2F)cc1Cl,87% (inactive)
20,COc1ccc(C(=O)NCc2ccc3c(c2)CCN3C(=O)c2ccccc2)cc1,82% (inactive)

row,SMILES,survival
1,Cc1ccccc1N1CC(c2nc3ccccc3n2CCC2CCCCC2)CC1=O (stereo not given),12% (active)
2,Cc1ccc(C)c(NC(=O)CN(Cc2ccccc2)S(=O)(=O)c2ccc3nc(C)sc3c2)c1,66% (inactive)
3,CCn1c(=O)cc(SCC(=O)NCc2cccc(Cl)c2)c2ccccc21,60% (inactive)
4,Cc1cccc(N2CCN(S(=O)(=O)c3ccc4c(c3)CCCN4C(=O)C3CCC3)CC2)c1C,86% (inactive)
5,CC(=O)c1nn(-c2ccc(OC(F)(F)F)cc2)nc1Nc1ccc(C)cc1,96% (inactive)
6,COc1ccc2c(c1)CC(NC(=O)Nc1ccc(NC(C)=O)cc1)CO2 (stereo not given),121% (inactive)
7,CCOc1ccc(-n2c(SC(C)C(=O)OC)nc3c([nH]c4ccccc43)c2=O)cc1 (stereo not given),-2% (active)
8,Cc1ccc(S(=O)(=O)NCC(c2ccco2)N2CCOCC2)cc1 (stereo not given),78% (inactive)
9,CCOc1ccc(C(=O)c2c(N)c(-c3nc(-c4ccc(OCC)cc4)cs3)c3ccccn23)cc1,103% (inactive)
10,O=C(NC1CC(=O)N(c2ccccc2)C1)c1ccc(S(=O)(=O)N2CCOCC2)cc1 (stereo not given),14% (active)
11,Cc1ccc2oc(-c3cc(N=C/C=C/c4ccc5c(c4)OCO5)ccc3O)nc2c1,113% (inactive)
12,O=C(Cn1ncn2c(cc3sccc32)c1=O)NCCc1ccccc1,85% (inactive)
13,CCOc1ccc(-n2c(=O)c3c(C)c(C)sc3n(CC(=O)C(C)(C)C)c2=O)cc1,125% (inactive)
14,Cc1ccc(C)c(N2CCN(C(=O)Cn3cnc4nc5c(cc4c3=O)CCCC5)CC2)c1,76% (inactive)
15,CCCCCCC1CCC(C(=O)NC(C(=O)O)C(C)C)CC1 (stereo not given),59% (inactive)
16,CCCc1noc(-c2ccc(N3CCCCC3)c([N+](=O)[O-])c2)n1,77% (inactive)
17,O=C(CN1C(=O)COc2ccc(S(=O)(=O)N3CCOCC3)cc21)N1CCN(c2ccccc2F)CC1,100% (inactive)
18,CCc1ccccc1NC(=O)CCn1nc(C)c2c(C)n(-c3ccccc3)nc2c1=O,88% (inactive)
19,CCc1ccccc1N(C)C(=O)c1cnc(N2CCOCC2)c2ccccc12,65% (inactive)
20,CC(C)c1ccc(C(=O)Nc2ccc(-c3nc4ccccc4s3)c(Cl)c2)cc1,141% (inactive)

row,SMILES,survival
1,CCOc1ccc(NC(=O)c2oc3ccccc3c2NC(=O)C(C)Oc2ccccc2)cc1 (stereo not given),94% (inactive)
2,CCCCn1cnc2cc(NC(=O)c3cc(OC)c(OC)c(OC)c3)ccc21,79% (inactive)
3,COc1ccc(NC(=O)CS(=O)CC(=O)Nc2cc(OC)ccc2OC)cc1 (stereo not given),107% (inactive)
4,O=S(=O)(c1ccccc1)n1nc(-c2ccccc2)nc1NCc1ccc(Cl)cc1,73% (inactive)
5,Cc1nn(-c2ccc(F)cc2)c(-n2cccc2)c1C(=O)NCCc1ccc(Cl)cc1,54% (inactive)
6,Cc1ccc(-n2c(SCC(=O)c3ccccc3)nc3c([nH]c4ccccc43)c2=O)cc1,-6% (active)
7,CCCCN(CC)C(=O)CSc1c2c(nc3ccc(Cl)cc13)CCCC2,-2% (active)
8,Cc1ccc(-c2nc(CCNC(=O)C(=O)Nc3c(C)cccc3C)cs2)cc1,0% (active)
9,COc1ccc(CCNC(=O)Cn2nc(C)n3c(cc4occc43)c2=O)cc1OC,86% (inactive)
10,Cc1c(C(C)(C)C)sc(=N)n1C,86% (inactive)
11,Cc1nn(Cc2ccccc2)c(C)c1CC(=O)O,109% (inactive)
12,COc1cccc(NC(=O)N(Cc2c[nH]c3ccccc23)C2CCCCCC2)c1,63% (inactive)
13,CCOc1ccc(CNS(=O)(=O)c2ccc3[nH]c(=O)ccc3c2)cc1,80% (inactive)
14,CC(C)(C)OC(=O)N1CCC(c2nnc(SCc3cccc(Cl)c3)o2)CC1,0% (active)
15,Cc1ccc(NC(=O)C(CC(C)C)N2Cc3ccccc3C2=O)cc1F (stereo not given),-6% (active)
16,CC(C)c1ccc(C2c3c(-c4ccccc4O)n[nH]c3C(=O)N2CCc2ccccc2)cc1 (stereo not given),64% (inactive)
17,COc1ccc(-c2nc3ccccc3o2)cc1NC(=O)c1ccc(-c2ccc(C)c(Cl)c2)o1,73% (inactive)
18,Cc1cc(NS(=O)(=O)c2ccc3nc(-c4ccccc4)[nH]c3c2)ccc1Br,-4% (active)
19,CCC(C(=O)NCCc1ccc(OC)c(OC)c1)n1nc(C)c2sc3ccccc3c2c1=O (stereo not given),79% (inactive)
20,Nc1nn(-c2ccccc2)nc1C(=O)OCc1ccccc1,85% (inactive)
